Most compounds without a hit are left out; they make up all but 6.2% or so of the library.
LASV entry inh – blocks Lassa virus binding to or entry into cells; Lassa virus pseudotype entry inhibition, cell reporter; Potency, µM (doses to about 37.9 µM), without a hit: top-dose activity change, negative = inhibition, most hits filed as inhibitors; actives 1.2% (n = 300,000); AID 540256; calls by dose curve; tested in HEK293 cells; note: potency is the fitted concentration of half-maximal effect; nearly all actives have a fitted effect of over 50% in size
HCMV antiviral – inhibitors of human cytomegalovirus; AID 1259415; actives 4.5% (n = 410,000); HFF cells, HCMV-luciferase reporter, 72 h; active compounds read low; activity change, negative = inhibition, % at 57.5 µM; in the data active = activity change below about -60%; inconclusive = no clear call, values can overlap the other calls; inactive = above about -39%
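Steps: HFFs plated, 16 h 37C; compounds added; HCMV-luciferase added to MOI 1 PFU/cell; 72 h 37C; OneGlo reagent, 5 min room temperature; luminescence read, normalized to controls.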
MARV entry inh – blocks Marburg virus binding to or entry into cells; Potency, µM (titrated, usually from 37.8 µM), inactives show at the top dose activity change, negative = inhibition, usual class: inhibitors; Marburg virus pseudotyped entry inhibition, cell reporter; actives 1.8% (n = 300,000); AID 540276; calls by dose curve; tested in HEK293 cells; note: potency is the fitted concentration of half-maximal effect
FMDV inh – blocks foot and mouth disease virus; Potency, µM (top dose mostly 57.9 µM), for the others: top-dose activity change, negative = inhibition, usual class: inhibitors; actives 1.2% (n = 410,000); FMDV antiviral cell-based qHTS; calls by dose curve; tested in HEK293T cells; note: read-out not given here; potency is the fitted concentration of half-maximal effect; nearly all actives have a fitted effect of over 45% in size
Starred values were filed as active, the others as inactive; ? = inconclusive; . = no result shown; [ ] = another dose, or the depositor's remark. % is set by controls: 0 for no effect and ±100 for the full control effect.

SMILES	LASV entry inh	HCMV antiviral	MARV entry inh	FMDV inh
CCN1CCN(CCCNC(=O)C2c3ccccc3C(=O)N(c3ccc(OC)cc3)C2c2ccc(OC)cc2)CC1 (stereo not given)	2%[46.1 µM]	-62*	?	-6%
Cc1ccc(C(=O)Nc2ccc(Br)cc2)cc1S(=O)(=O)NCc1ccccc1	?	-69*	.	-24%
COc1ccc(NC(=O)C2=C(C)Nc3nc(SCc4ccccc4)nn3C2c2cc(OC)ccc2OC)cc1 (stereo not given)	?	-82*	.	-24%
COc1ccccc1NC(=O)C(Sc1ccccc1)c1ccccc1 (stereo not given)	?	33	-16%	-20%
Cn1cc(S(=O)(=O)N2CCCCCC2)cc1C(=O)NCc1ccc(Cl)cc1	?	-4	.	?
c1nc(NCc2ccc3c(c2)OCO3)c2cc(-c3ccc4c(c3)OCCO4)ccc2n1	.	-28	.	?
Cc1cc2c(c(=O)o1)[C@H]1O[C@](c3ccsc3)(Cc3ccccc31)O2	.	.	10%[14.2 µM]	.
COc1ccccc1NC(=O)c1sc2nc3c(cc2c1N)CN(Cc1ccccc1)CC3	5%[46.1 µM]	0	6%[46.1 µM]	?
Cc1ccc(C)c(Oc2cc(NC(=O)CCCn3nc(C)c([N+](=O)[O-])c3C)cc([N+](=O)[O-])c2)c1	?	-88*	?	0%
CSc1ccc2cc(CNCc3ccccc3F)c(N3CCCC(CO)C3)nc2c1 (stereo not given)	.	.	.	8%
COc1ccc(CN(C)Cc2c(O)ccc3cc(Br)ccc23)cc1OC	4%[46.1 µM]	-66*	?	-4%
CCOc1ccccc1CNC(=O)Cn1nc(C)c2c(C)n(-c3ccc(C)cc3)nc2c1=O	.	.	.	16µM*
Cc1cc(C(=O)CSc2nnc(-c3cccs3)o2)c(C)n1-c1ccccc1	-18%	-23	?	11µM*
CC1CCC(NCCc2ccc3c(c2)OCO3)CC1 (stereo not given)	8%	-13	16µM*	.
COc1ccc(NC(=S)N(CCCN2CCC(C)CC2)Cc2cccs2)cc1Cl	?	-90*	?	113%
Cc1cc(C)n2cc(CSc3nnnn3-c3ccc(Cl)cc3)nc2n1	3%	-24	-3%	-28%
CCc1ccc(-n2c(SCC(=O)c3ccc4c(c3)NC(=O)CO4)nc3ccccc3c2=O)cc1	?	-28	-5%[46.1 µM]	-2%
CCOC(=O)c1ccc(N2N=C(C)/C(=C/C=C/c3ccco3)C2=O)cc1	?	8	-29%	-1%
C/C(N)=C(/C#N)C(=O)CSc1nn(-c2ccc(Cl)cc2)c(=S)s1	.	6	.	45%
CC(C)c1ccc(NC(=O)N2CCOCC2)cc1	.	64	.	40%
Cc1ccccc1Cn1cc(S(=O)(=O)CC(=O)Nc2nccs2)c2ccccc21	-28%	-76*	?	.
CCOC(=O)/C(=C/c1ccc(OC(F)F)cc1)C1=Nn2c(nnc2-c2ccc(Cl)cc2)SC1	?	-98*	?	13µM*
Cc1cccc(-n2c(/C=C/c3ccc([N+](=O)[O-])o3)nc3ccccc3c2=O)c1	?	-104*	?	?
C[N+]1(C)CC2=Cc3ccccc3CC2C1 (stereo not given)	6%[46.1 µM]	?	6%[46.1 µM]	0%
COc1ccc(Cl)cc1N1C(=O)[C@@H]2C[C@H]1CN2Cc1nc2ccccc2nc1C	.	.	.	4%
SMILES	LASV entry inh	HCMV antiviral	MARV entry inh	FMDV inh
CCCc1nc(SCC(=O)N2c3ccccc3CC2C)c2c(C)c(C)sc2n1 (stereo not given)	?	?	9.2µM*	.
CN(CCCNC(=O)c1cn(C)c2ccc(S(=O)(=O)N(C)C)cc2c1=O)c1ccccc1	1%	-64*	-17%	-16%
CC(C)=CCC/C(C)=C/CO/N=C1\C[C@@H](O)[C@@H](O)[C@@H]2[C@@H]3C(=O)N(C[C@@H]4CCCO4)C(=O)[C@@H]3CC[C@H]12	.	.	-5%[14.2 µM]	.
CCOC(=O)C(NC(=O)c1ccccc1)(OCc1ccccc1)C(F)(F)F (stereo not given)	3%	-33	?	-6%
N#Cc1ccccc1CSc1nnc2ccc3ccccc3n12	1%[46.1 µM]	4	13%[46.1 µM]	26%
COc1ccc(CCN2C(=O)c3oc4ccc(F)cc4c(=O)c3C2c2ccc(C(C)(C)C)cc2)cc1 (stereo not given)	?	0	-4%[46.1 µM]	-6%
CN(C)CCNC(=O)c1cccc2ccc(-c3ccc(-c4ccccc4)cc3)nc12	?	8	?	0%
COc1cccc(CCNCc2cccc(C(F)(F)F)c2)c1	-2%	-15	?	-11%
CC(Oc1ccc(C(=O)c2ccccc2)cc1)C(=O)Nc1ccc(S(N)(=O)=O)cc1 (stereo not given)	-5%	-68*	?	0%
CCc1cc2c(nc1CC)CCCN2CCOC	.	3	.	.

Screening data deposited in PubChem BioAssay by National Center for Advancing Translational Sciences (NCATS).
